# Data reported in ChEMBL document CHEMBL1157539, “Thousands of chemical starting points for antimalarial lead identification” (Nature, 2010).
# Columns and labels:
# Type in all cases: functional
# Plasmodium falciparum [1] = experiment: GSK_TCMDC: Inhibition of Plasmodium falciparum 3D7 in whole red blood cells, using parasite LDH activity as an index of growth. Test compounds present at 2uM
# Plasmodium falciparum [2] = experiment: GSK_TCMDC: Inhibition of Plasmodium falciparum Dd2 in whole red blood cells, using parasite LDH activity as an index of growth. Test compounds present at 2uM
# HepG2 = experiment: GSK_TCMDC: Percent inhibition of human HepG2 cell line. Test compounds present at 10uM.
Compound,Inhibition (Plasmodium falciparum [1]),Inhibition (Plasmodium falciparum [2]),Inhibition (HepG2)
COc1cc2c(cc1C(F)(F)F)N(C(=O)Nc1cc(-c3ccncc3)cc(-c3cccnc3)c1)CC2,95%,50%,64%
c1ccc2cc3c(NCCN4CCOCC4)ccnc3cc2c1,99%,98%,0%
CC(=O)NCCNc1cc(N2CCc3ncnc(Nc4ccc(OCc5c(F)cccc5F)c(Cl)c4)c3C2)ncn1,100%,100%,55%
Cc1ccc(NC(=O)Nc2ccc(Cl)c(C(F)(F)F)c2)cc1-c1ccc(C(=O)NCCN2CCOCC2)cc1,98%,31%,52%
COc1ccc(-c2cccc(NC(=O)c3cccc(Cl)c3)c2)cc1CN(C)CCN(C)C.O=C(O)C(F)(F)F,100%,73%,32%
CCN1CCCC1CNC(=O)c1cc2c(-c3ccc(Cl)cc3)nn(C)c2s1 (configuration not stated),96%,20%,27%
Br.CCCC1N=C(N)N=C(N)N1c1cccc([N+](=O)[O-])c1 (configuration not stated),96%,1%,0%
O=C(NCC1CCN(Cc2cccc(F)c2)C1)c1cc(-c2cccc(C(F)(F)F)c2)cs1.O=C(O)C(F)(F)F (configuration not stated),96%,10%,31%
Cc1nc2c(c(O)c1Cl)-c1ccc(Oc3cccc(C(F)(F)F)c3)cc1C2=O,98%,97%,25%
COc1ccc2c(NN=Cc3cccc(F)c3)ccnc2c1,100%,95%,49%
Cn1nccc1C(=O)NCCNCc1ccc(-c2ccc(-c3nc4cc(F)ccc4[nH]3)cc2)cc1.O=C(O)C(F)(F)F,100%,98%,28%
CC(C)NCc1cccc(-c2ccc(NC(=O)c3ccc(C#N)cc3)cc2)c1.O=C(O)C(F)(F)F,99%,8%,15%
CCOc1cc(C)ccc1C1CCN(CCCCNC(=O)c2coc(-c3ccc(Cl)cc3)c2)CC1.Cl,92%,30%,34%
Cc1cc(Nc2cccc(C(F)(F)F)c2)nc(N)n1,98%,24%,5%
Cl.N=C(N)Nc1ccc(OCCCCCOc2ccc(NC(=N)N)cc2Br)c(Br)c1,92%,95%,27%
CC(=O)c1ccc(-c2ccccc2)s1,92%,2%,0%
CCOc1cc(C(=O)NC2CCN(Cc3ccccc3)C2)ccc1-c1nc2cc(Cl)ccc2[nH]1 (configuration not stated),98%,60%,7%
O=C(Cn1c(=O)cnc2ccccc21)Nc1cccc(C(=O)Nc2cccc(C(F)(F)F)c2)c1,90%,66%,0%
Cl.OC(c1cccc(OCc2ccccc2)c1)C1CN(CCc2ccccc2)CCC1(O)c1ccccc1 (configuration not stated),98%,98%,7%
Cl.O=S(=O)(Nc1cc2c(cc1O)CCN(C1CCC1)CC2)c1ccc(Oc2ccc(F)cc2)cc1,99%,52%,20%
CN(C)CCN(C)Cc1ccc(-c2cccc(NC(=O)c3ccc(Cl)cc3)c2)cc1.O=C(O)C(F)(F)F,97%,71%,69%
Cc1cccc2nc(-c3ccc(-c4cccc(NC(=O)c5ccncc5)c4)cc3)[nH]c12,98%,8%,46%
Cl.O=C(O[C@H]1CN[C@H](C#Cc2cc3c(Nc4ccc(OCc5cccc(F)c5)c(Cl)c4)ncnc3s2)C1)N1CCCC1,99%,67%,11%
ON=C(c1nc2ccccc2[nH]1)c1nc2ccccc2[nH]1,93%,68%,36%
O=C1c2ccccc2C(=O)N1CCOc1c(Br)cc(Br)cc1CNCCCNc1cc(=O)c2ccccc2[nH]1,92%,12%,10%
CC(CCCC(=O)Nc1ccc(CC(C)NCCc2cccc(Cl)c2)cc1)NCCc1cccc(Cl)c1 (configuration not stated),100%,14%,98%
O=C(NCCc1ccccc1)N(Cc1cccc(-c2ccc(CNC3CCCC3)cc2)c1)C1CCN(Cc2ccccc2)CC1.O=C(O)C(F)(F)F,98%,84%,36%
C=C(F)c1sc(CNCCCNc2nc3ccccc3[nH]2)c(C)c1Br,100%,23%,15%
CC1(C)CCC(C)(C)c2c1ccc(C1CCN(CCCCNC(=O)c3ccc(-c4ccc(C#N)cc4)cc3)CC1)c2OCC(N)=O,100%,100%,99%
